Test results: PubChem BioAssay (NCI)
The panel holds about 79,000 compounds, 15% with a hit somewhere; the sample as a whole holds those more often. A number with no mark means an inactive call. Calls of active or inactive are those of the source. No stated cut-off is given here; in the data, active means growth inhibition above about 70%; inactive means the rest.

Assays:
[1] = NCI Yeast Anticancer Drug Screen. Data for the rad50 strain (AID 155);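 further: 0% = growth of vehicle-only cultures of the same strain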; details: S. cerevisiae rad50 strain growth inhibition; at 50.0 µM; hits give high values
Summary of the method: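 DNA repair mutant yeast, compound exposure, growth read-out; inhibition is taken relative to vehicle.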

[2] = NCI Yeast Anticancer Drug Screen. Data for the mec2-1 strain (AID 157); details: S. cerevisiae mec2-1 strain, at 50.0 µM, hits give high values
Summary of the method: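 Mutant yeast (mec2-1) grown with compound; growth inhibition relative to vehicle control reported.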

[3] = NCI Yeast Anticancer Drug Screen. Data for the sgs1 mgt1 strain (AID 161);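 further: 0% = growth of cultures given vehicle only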; details: S. cerevisiae sgs1 mgt1 strain, at 50.0 µM, hits give high values
Summary of the method: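 Yeast cells carrying a defined DNA-repair defect were exposed to test compounds. Growth inhibition was measured relative to vehicle-treated controls.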

[4] = NCI Yeast Anticancer Drug Screen. Data for the cln2 rad14 strain (AID 165);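 further: 0% = growth equal to vehicle treated cultures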; details: S. cerevisiae cln2 rad14 strain, at 50.0 µM, hits give high values
Summary of the method: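 Readout is yeast growth inhibition versus vehicle-treated controls, using a strain with cln2 and rad14 alterations exposed to compound.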

[5] = NCI Yeast Anticancer Drug Screen. Data for the bub3 strain (AID 167); details: S. cerevisiae bub3 mutant strain, at 50.0 µM, hits give high values
Summary of the method: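 In this screen, a yeast mutant lacking normal mitotic checkpoint function is challenged with compound. Relative growth versus vehicle gives the inhibition value.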

[6] = NCI Yeast Anticancer Drug Screen. Data for the mlh1 rad18 strain (AID 175); details: S. cerevisiae mlh1 rad18 strain growth inhibition; at 50.0 µM; hits give high values
Summary of the method: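 Genetically defined yeast (DNA repair-deficient) exposed to compounds; growth inhibition determined relative to vehicle.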

Row | Structure (SMILES) | growth inhibition [1] | growth inhibition [2] | growth inhibition [3] | growth inhibition [4] | growth inhibition [5] | growth inhibition [6]
1 | Cc1cc2c(cc1C)NC(=O)CC(=O)N2 | -3.45% | -28.8% | -8.45% | 1.95% | -18.7% | 14.4%
2 | COC(=O)C(CC(=O)Nc1ccc(Cl)c(Cl)c1)C(=O)C(=O)Nc1ccc(Cl)c(Cl)c1 (configuration not stated) | -36.2% | -15.6% | -34% | 6.6% | -3.25% | -10.7%
3 | COc1ccccc1N=Nc1c(-c2ccccc2)nn(C(=O)CC(=O)Nc2cccc(C)c2)c1-c1ccccc1 | 29.1% | 17.5% | 4.9% | 5.65% | 52.5% | 27.3%
4 | CCOC(=O)/C(C#N)=C\N(C)C | 8.75% | -12.7% | 5.65% | 5.65% | 9.65% | 13.5%
5 | CCC(C)C(=O)/C=C/c1ccccc1 (configuration not stated) | 14.2% | -6.15% | -2.85% | -25.3% | 21.3% | -12.1%
6 | N#C/C(=C/NC(=S)NCc1ccccc1)C(N)=O | -32.6% | -42.1% | -4.6% | 0.25% | 6.7% | -0.3%
7 | CC1(C)C(=O)C(C)(C)C(=O)C(C)(C)C1=O | 2.45% | -15.7% | 5.4% | 16.9% | 11.3% | -0.3%
8 | Cc1cccc[n+]1C1CCc2ccccc2C1=O (configuration not stated) | 1.5% | 10.7% | 17.4% | -23.1% | -21.3% | 4%
9 | O=C(CN(C(=O)OC12CC3CC(CC(C3)C1)C2)C(=O)OC12CC3CC(CC(C3)C1)C2)Oc1ccc([N+](=O)[O-])cc1 | 7.75% | 7.15% | 7.35% | 31.8% | 13.6% | -0.85%
10 | O=C1/C(=C\c2ccccc2)C2C3CCC(C3)C2/C1=C\c1ccccc1 (configuration not stated) | -3.55% | 0.55% | 4.6% | -63.8% | 11.1% | -17.4%
11 | CS(=O)(=O)Oc1c(Cl)cc(Cl)c2cccnc12 | 7.8% | -1.1% | -3.75% | -13.7% | 1.2% | 11.2%
12 | COC(=O)c1c(C)cc(OC(=O)c2c(C)cc(OC)c(C)c2OC)c(C)c1O | 14.6% | 3.5% | -2.15% | 10.4% | -0.65% | 4.65%
13 | CC1CC[N+](C)([B-](F)(F)F)CC1 (configuration not stated) | 0.85% | 1.85% | 11.5% | -31.1% | 2.45% | 11.1%
14 | CC(=O)C1CC=C(C)CC1 (configuration not stated) | -6.8% | -9.55% | 15.8% | 14.6% | -2.85% | 2.6%
15 | O=C(O)CCC(=O)c1ccc2c3c1CCCC3CC2 (configuration not stated) | 52.8% | 51.5% | 48.5% | 29% | 17.2% | 70.7% (active)
16 | NCc1ccc2ccc3ccccc3c2c1 | 11.1% | -0.95% | -1.35% | 11.2% | -4.45% | 19.7%
17 | O=C(Nc1ccccc1)Oc1ccc(C2CCCCC2)cc1 | 14.7% | 22.1% | 8.2% | 0.95% | 23.3% | 54.6%
18 | Cc1cc(C)nc(N(C)CCN2CCCCC2)c1 | -6.5% | -3.1% | 3.4% | -25.1% | 5.45% | -5.85%
19 | O=C(C(CO)c1ccccc1)N1CCOCC1 (configuration not stated) | -10.3% | -15.4% | -3.45% | -23.4% | 4.35% | 2.55%
20 | CCN(CC)CCCO | 27.8% | -12.3% | -7.75% | -8.8% | -4.6% | 20.1%
21 | NC(=O)N/N=C/C(/C=N/NC(N)=O)[N+](=O)[O-] | -3.8% | -7.4% | -10.3% | -1.75% | -14.6% | 6.8%

Row | Structure (SMILES) | growth inhibition [1] | growth inhibition [2] | growth inhibition [3] | growth inhibition [4] | growth inhibition [5] | growth inhibition [6]
22 | COC(=O)CCCC1(CCCC(=O)OC)CCCCCCCCC(CCCC(=O)OC)(CCCC(=O)OC)C(=O)C1=O | 21.8% | 36.9% | 37.2% | 45.5% | 35.8% | 47.6%
23 | CN=c1ss/c(=N\C(=S)N(C)C)n1C | -0.2% | -10.5% | -21.6% | 28% | -11.5% | 6.8%
24 | O=C1OC(=O)C2C1C1c3ccccc3C2(Br)c2ccccc21 (configuration not stated) | -3.15% | 13.7% | -0.45% | -6.05% | 3.55% | 7.65%
25 | CCc1ccc(N=Cc2cc(OC)c(OC)c(OC)c2)cc1 | -4.2% | 16.4% | 29.4% | 4.75% | 14.2% | -6.45%
26 | NC(Cc1ccccc1F)C(=O)O (configuration not stated) | 5.95% | -18.6% | 5.4% | 13.6% | 4.9% | 11.2%
27 | CN1C(=O)c2cnc3ccccc3c2C1(O)c1ccccc1 (configuration not stated) | -1.75% | 1.35% | 2.4% | 5.25% | 0% | 3.9%
28 | COC(=O)c1cc(-c2ccccc2Cl)n2c(N)nnc2n1 | 21.6% | -3.1% | 32.6% | -6.2% | -20.3% | 7.1%
29 | CCCCCCCCCCC(CCCCCCCCCC)=NN=C(CCCCCCCCCC)CCCCCCCCCC | -41.4% | 9.45% | 1.35% | 25.9% | 1.1% | -9.3%
30 | Cc1ccc(N/N=c2\c3nc4ccccc4nc2n(-c2ccccc2C)c(=S)n3-c2ccc(C)cc2)cc1 | -19.6% | -14.3% | 1.15% | -18.7% | 0.8% | -29.5%
31 | O=c1[nH]cc(CS)c(=O)[nH]1 | 28.4% | 0.85% | -7.95% | 34% | 51% | 14.5%
32 | C=C(C)c1nn(-c2ccccc2)c2c1C(=O)CC(C)O2 (configuration not stated) | -12.2% | -26.2% | 1.8% | 29.2% | -7.45% | 8.5%
33 | CCCCCC(=O)NC1CCCCC1 | 5.55% | 13.6% | 8.15% | -7.4% | -30.6% | 15.5%
34 | CCCC(=O)C(CC)C(=O)OCC (configuration not stated) | -8.7% | -1.35% | -3% | -9.8% | -0.25% | 11.4%
35 | c1ccc(CC2(c3ccccc3)OCc3ccccc32)cc1 (configuration not stated) | 6% | 12.2% | 17.6% | 15.4% | -2.2% | 20.5%
36 | CN(N=O)C(=O)NCCSc1ncnc2nc[nH]c12 | 9.75% | 13.1% | -2.25% | -108% | -2.5% | -17.2%
37 | O=Cc1ccc2ccccc2c1 | 33.5% | -12% | -7.45% | -57.5% | 16.8% | 30.8%
38 | NC(=S)N=Nc1c(O)[nH]c2ccccc12 | 12.8% | -9.8% | -5.9% | 4.85% | 9.95% | 6.55%
39 | CCCCNC(=O)Oc1cccc2ccccc12 | 4.3% | -6.8% | 7.7% | -4.35% | 29.8% | -6.4%
40 | Cc1ccc2c(c1)SCc1c-2[nH]c2ccccc12 | 93.2% (active) | 95.3% (active) | 95.3% (active) | 88.9% (active) | 91.8% (active) | 92.8% (active)
41 | C=CCc1cc2c(cc1COC(C)=O)OCO2 | -35.7% | -17.9% | -15.4% | -36.5% | -10.6% | -28%
42 | COc1cc(/C=C/C(=O)O)cc(OC)c1O | 5.65% | -5.05% | -22.9% | 23.1% | 10.8% | 16.5%
